Compounds without any hit were thinned out: in the full panel of roughly 83,000, 20% have a hit.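 How to read the values: 0–100, growth inhibition (40 = 60% inhibited); 0, no net growth; -100 to 0, cell death (-40 = 40% of starting cells died; -100 = all dead).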 Values without a mark were called inactive. The source made the active and inactive calls. The calls were made as follows: active = growth percent below 10; inactive = the rest.
Assays:
Assay in all cases: NCI-60 one-dose screen, 48 h (100 = growth as untreated, 0 = no growth, -100 = all killed)
[1] = tested on: HCT-15 colon; conditions: 10 µM unless noted
[2] = tested on: HT29 colon; conditions: 10 µM unless noted
[3] = tested on: SNB-75 CNS; conditions: 10 µM unless noted
[4] = tested on: SNB-19 CNS; conditions: 10 µM unless noted
[5] = tested on: U251 CNS; conditions: 10 µM unless noted
[6] = tested on: PC-3 prostate; conditions: 10 µM unless noted
[7] = tested on: SK-MEL-5 melanoma; conditions: 10 µM unless noted
[8] = tested on: UACC-62 melanoma; conditions: 10 µM unless noted
[9] = tested on: LOX IMVI melanoma; conditions: 10 µM unless noted
[10] = tested on: SK-MEL-28 melanoma; conditions: 10 µM unless noted
[11] = tested on: SK-MEL-2 melanoma; conditions: 10 µM
[12] = tested on: EKVX NSCLC; conditions: 10 µM unless noted
[13] = tested on: SN12C renal; conditions: 10 µM unless noted
[14] = tested on: UO-31 renal; conditions: 10 µM unless noted
[15] = tested on: TK-10 renal; conditions: 10 µM unless noted
[16] = tested on: ACHN renal; conditions: 10 µM unless noted
[17] = tested on: CCRF-CEM leukemia; conditions: 10 µM unless noted
[18] = tested on: MOLT-4 leukemia; conditions: 10 µM unless noted
[19] = tested on: A498 renal; conditions: 10 µM unless noted

Compound	growth [1]	growth [2]	growth [3]	growth [4]	growth [5]	growth [6]	growth [7]	growth [8]	growth [9]	growth [10]	growth [11]	growth [12]	growth [13]	growth [14]	growth [15]	growth [16]	growth [17]	growth [18]	growth [19]
Cc1ccsc1C(NC(=O)c1ccccc1)c1cc(Cl)c2cccnc2c1O (stereo not drawn)	13.4%	29.2%	30%	15.3%	6.52% (active)	18.3%	4.33% (active)	-22.3% (active)	8.58% (active)	45.4%	12.6%	18.2%	23.2%	2.22% (active)	27.6%	10.8%	9.96% (active)	14.6%	–
CC(C)(C)C(=O)OCOP(=O)(OCOC(=O)C(C)(C)C)C1CCCN(OC(=O)c2ccccc2)C1=O (stereo not drawn)	28.6%	5.75% (active)	73.1%	14%	6.63% (active)	49.7%	-28% (active)	4.95% (active)	40.1%	-11.1% (active)	51%	21.4%	4.97% (active)	11.5%	11.7%	15.7%	4.03% (active)	7.12% (active)	10.9%
c1cc[n+](Cc2c3ccccc3cc3c2ccc2ccccc23)cc1	91.5%	25.6%	29.6%	6.26% (active)	6.64% (active)	42%	-60.1% (active)	11.2%	48.8%	-2.27% (active)	25%	58.3%	0.929% (active)	81.9%	78.1%	103%	55.5%	25.6%	–
COC(=O)C1CCc2sc3ncnc(Nc4cn[nH]c4C(=O)Nc4ccc(CN5CCN(C)CC5)cc4)c3c21 (stereo not drawn)	7.28% (active)	-0.301% (active)	-22.4% (active)	21.6%	-24.2% (active)	9.88% (active)	-59.3% (active)	58.8%	0.377% (active)	23.5%	-20.4% (active)	8.24% (active)	12.7%	-15.3% (active)	5.51% (active)	4.58% (active)	1.79% (active)	-6.03% (active)	-25.6% (active)
CC(C)c1ccc(/C=N/Nc2nc3ccccc3s2)cc1	83.9%	78.8%	103%	97.7%	80.8%	77.9%	91.6%	87%	89.1%	108%	106%	87.2%	86.3%	57.1%	148%	103%	84.8%	70.5%	92.8%
CCN1CCN(c2nc(C)cc(N(CCCNc3ccnc4cc(Cl)ccc34)Cc3ccc4c(c3)OCO4)n2)CC1	-32.9% (active)	-26.2% (active)	-53.5% (active)	24.8%	-73.7% (active)	24.7%	-97.6% (active)	-52.9% (active)	-84.4% (active)	-64.1% (active)	-60.1% (active)	35.8%	30.1%	-86.8% (active)	-70.7% (active)	–	-13.5% (active)	-14.1% (active)	-27.7% (active)
Cc1cc2c(-c3nc4ccccn4c3NC3CCCCC3)c(O)c(O)cc2c(O)c1-c1c(C)cc2c(-c3nc4ccccn4c3NC3CCCCC3)c(O)c(O)cc2c1O	19.9%	25.7%	28%	25.3%	19.8%	18.4%	23.9%	-1.66% (active)	27.4%	38.9%	38.9%	27.1%	33%	35.3%	27.5%	–	23.5%	43.6%	71.4%
Cc1cc(N2CCOCC2)nc(N(CCNc2ccnc3cc(Cl)ccc23)Cc2cccs2)n1	17.8%	-43.1% (active)	-18.1% (active)	56.5%	-10.5% (active)	24.4%	-4.8% (active)	-24.6% (active)	-72.1% (active)	11.6%	-39.4% (active)	51.5%	42.3%	-8.69% (active)	19.4%	1.88% (active)	6.42% (active)	-9.25% (active)	22.8%
